# FLuc modulator – firefly luciferase modulation, counter-screen for miR-21 project; P08659; purified FLuc, Km substrates, luminescence inhibition; Potency, µM (series often up to 57.5 µM), inactives show top-dose activity change, negative = inhibition, actives largely listed as inhibitors; hit rate 6.9% among 360,000;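 further: plate controls were vehicle for no effect and reference inhibitor for full effect; nearly all actives have a fitted effect of over 55% in size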
# Target sequence (P08659 whole entry, looked up): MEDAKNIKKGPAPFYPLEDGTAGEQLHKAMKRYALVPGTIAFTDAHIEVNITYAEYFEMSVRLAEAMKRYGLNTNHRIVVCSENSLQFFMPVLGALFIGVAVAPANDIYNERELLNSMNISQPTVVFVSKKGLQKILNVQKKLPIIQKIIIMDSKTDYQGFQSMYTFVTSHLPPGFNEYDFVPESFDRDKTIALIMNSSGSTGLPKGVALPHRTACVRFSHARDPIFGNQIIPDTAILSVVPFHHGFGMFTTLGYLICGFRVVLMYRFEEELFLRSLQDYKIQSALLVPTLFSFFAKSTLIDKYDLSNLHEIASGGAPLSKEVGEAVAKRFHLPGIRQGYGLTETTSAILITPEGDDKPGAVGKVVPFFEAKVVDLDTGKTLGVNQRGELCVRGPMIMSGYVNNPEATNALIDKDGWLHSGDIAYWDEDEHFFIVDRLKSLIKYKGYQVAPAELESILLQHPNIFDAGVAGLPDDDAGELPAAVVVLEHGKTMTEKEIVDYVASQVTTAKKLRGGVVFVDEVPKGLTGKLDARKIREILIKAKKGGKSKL
#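 Purified P. pyralis luciferase (10nM final) with 10uM D-luciferin and 10uM ATP (Km levels) in 50mM Tris acetate pH 7.5, 10mM Mg acetate, 0.01% Tween-20, 0.05% BSA; qHTS 6-point titration, ~60 µM downward; luminescence read.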
# Rab9 prom act – activators of Rab9 promoter. Huh7 Rab9 promoter-luciferase reporter, luminescence, 24 h. hit rate 2.8% among 320,000. Potency, µM (top dose mostly 9.22 µM), for inactives: at the top dose activation, negative = inhibition, actives largely listed as activators; further: % of control where 0% means no effect; nearly all actives have a fitted effect of over 60% in size
#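 Luciferase signal after 10 min detection reagent at ambient indicates Rab9 promoter upregulation; stably transfected Huh7 cells were treated 24 h with compound in DMSO at 37 °C, 5% CO2.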
# ELG1 genotox – induces genotoxicity in HEK293T cells with luciferase-tagged ELG1 | Potency, µM (top dose mostly 46 µM), for inactives: at the highest dose activity change, positive = activation, most hits filed as activators | hit rate 1.3% among 330,000 | HEK293T ELG1-luciferase reporter, luminescence, 16 h | AID 504466; further: % of control where 0% means no effect; nearly all actives have a fitted effect of over 60% in size
#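 Genotoxic stress is detected as increased luminescence from luciferase-tagged ELG1 in HEK293T cells, measured with ONE-Glo after a 16 hr treatment at 37 °C.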
# ELG1 DNA repair – blocks ELG1-dependent DNA repair in HEK293T cells. hit rate 2.3% among 330,000. HEK293T ELG1-luciferase reporter, luminescence, 16 h; DNA damage induced by 5-fluorouridine. Potency, µM (series often up to 46.1 µM), without a hit: at the top dose activity change, negative = inhibition, actives largely listed as inhibitors. AID 504467; further: on the % scale 0 is the no-effect control and ±100 the full control effect; nearly all actives have a fitted effect of over 55% in size
#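 In this reporter screen, reduction of luminescence relative to DMSO vehicle indicated activity. Compounds and 5-fluorouridine were added together to 2,000 cells per well, incubated for 16 hr at 37 °C, then developed with ONE-Glo.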
# SMN2 splice up – increases expression of the SMN2 splice variant; HEK293 SMN2-luciferase splicing reporter, luminescence, 30-36 h; Potency, µM (titrated, usually from 46.1 µM), for the others: top-dose activity change, positive = activation, most hits filed as activators; hit rate 2.8% among 210,000; further: % of control where 0% means no effect; nearly all actives have a fitted effect of over 55% in size
#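 qHTS luciferase splicing reporter: luminescence rises when SMN2 exon 7 is included in transfected HEK293 cells. Compound exposure lasted 30-36 h at 37C, with 4.5 mM final sodium butyrate as control, followed by a ONE-Glo read.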
# NPC1 promoter act – NPC1 promoter activation; Potency, µM (series often up to 9.22 µM), for inactives: at the highest dose activation, usual class: activators; Huh7 NPC1 promoter luciferase reporter, 24 h; hit rate 2.4% among 320,000; further: % of control where 0% means no effect; nearly all actives have a fitted effect of over 60% in size
#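 Luminescence read-out of NPC1 promoter-driven luciferase in stably transfected Huh7 cells; compounds delivered in DMSO and left 24 h at 37C, 5% CO2, qHTS titration format.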
# The depositor's hits bear a star; u = inconclusive; x = no result shown; [ ] = remark or other dose. Compounds with a hit are over-represented: about 9.2% of the library has one in this group of screens. The call rests on the fitted dose curve; in most records, active means well fitted curve in the direction sought with a large enough effect; inconclusive means small, poorly fitted or top-dose-only effect, or another doubt; inactive means no such curve, though single readings can be large; an effect the other way counts as inactive or inconclusive. Potency means the concentration at half of the fitted maximal effect.
SMILES,FLuc modulator,Rab9 prom act,ELG1 genotox,ELG1 DNA repair,SMN2 splice up,NPC1 promoter act
COc1ccc2oc(C(=O)Nc3nccs3)c(C)c2c1,0.54µM*,1.1µM*,0.52µM*,u,x,1.1µM*
Cc1ccc(C(=O)COC(=O)COc2ccccc2[N+](=O)[O-])s1,-17%,1%,0%,7%,x,0%
COc1ccc(-c2cc(=O)c3ccccc3[nH]2)cc1,u,0%,4%,2%,-7%,4%
CC(C)(C)C1CCc2c(sc(NC(=O)c3cccs3)c2C(N)=O)C1 (stereo not given),0.54µM*,4µM*,u,u,-21%,u
Cc1ccc(S(=O)(=O)/N=C(/Nc2c(C)cccc2C)c2ccccc2)cc1,x,x,1%,-2%,x,x
Oc1ccc(Cl)cc1C1=NNC(c2cccs2)C1 (stereo not given),u,7%,-16%,u,x,-5%
Cc1cc2c3c([nH]c2cc1S(=O)(=O)N1CCC2(CC1)OCCO2)CC(C)(C)CC3=O,-12%,-5%,0%[9.26 µM],21µM*,x,1%
O=C(C1CCN(c2ncnc3c2nc2n3CCCCC2)CC1)N1CCN(c2cccc(Cl)c2)CC1,2%,-9%,-15%,2.3µM*,x,-8%
Cc1oc2ccc(OCC(N)=O)cc2c1C(=O)OC(C)C,3%,2%,-2%,u,-27%,-4%
Nc1nc(-c2ccc(C(=O)O)cc2)cs1,-9%,-4%,2%,9%,5%,-8%
CC(=O)c1ccc2noc(-c3ccccc3)c2c1,u,0%,3%,9.2µM*,x,-4%
c1csc(-c2ncc3ccccn23)c1,u,22%,u,u,23%,21%
Nn1nnc2ccccc21,-18%,2%[46.1 µM],1%,5%,-6%,8%[46.1 µM]
CCCCN(CC)C(=O)CCNS(=O)(=O)c1ccc2c(c1)c(=O)n(C)c(=O)n2C,0%,x,x,x,-25%,x
Cc1ccc(-c2nc(-c3ccncc3)no2)cc1,1.7µM*,1µM*,3.7µM*,u,x,0.89µM*
O=C(c1cccs1)N1CCN(c2nc3ccccc3s2)CC1,3%,24%,1%,6%,x,u
CC(=O)c1ccc(Nc2ccc(-c3ccccc3C)nn2)cc1,9.5µM*,1.6µM*,u,u,11µM*,u
Nc1ncncc1-c1ccc(Cl)cc1,6%,-2%,-3%,9%,x,-1%
O=C1/C(=C/c2ccc([N+](=O)[O-])cc2)C=C(c2ccccc2)N1c1ccccc1,0%,1%,3%,0%,x,2%
CN(c1ccc(C(=O)Nc2ccc3c(c2)OCCO3)cc1)S(C)(=O)=O,7.6µM*,1.6µM*,u,u,11µM*,2.2µM*
CC1(C)N([O-])c2cc([N+](=O)[O-])ccc2[N+]1=O,11µM*,-24%,-1%,-18%,x,0%
CC1=CC(C)(C)[N+](C)=CN1c1ccccc1,-1%,0%,-3%,-8%,-2%,-1%
CCCNC(=O)C(Cc1ccccc1)NC(=O)Cc1ccccc1 (stereo not given),3%,-7%,3%,3%,x,-2%
O=C(c1ccc(-c2cccc(C(F)(F)F)c2)o1)N1CCOCC1,u,19%,16µM*,u,28%,24%
Cc1csc(NC(=O)COc2ccc3c(c2)CCC3)n1,12µM*,3.5µM*,u,u,x,u
O=C(O)COc1ccc(NC(=O)c2ccc3c(c2)C(=O)N(Cc2ccccc2)C3=O)cc1,17µM*,-5%,-1%,21%,x,-1%
CN(C)c1ccc(NC(=O)c2cccc(N3C(=O)C4C5C=CC(C5)C4C3=O)c2)cc1 (stereo not given),11µM*,3.2µM*,u,u,-22%,1.8µM*

# Bioassay records deposited in PubChem BioAssay by National Center for Advancing Translational Sciences (NCATS).
